This note sets out measurements from PubChem BioAssay (NCATS).

The target of test [1] is Glucagon-like peptide 1 receptor (Homo sapiens) (UniProt P43220). Description: qHTS of GLP-1 Receptor Agonists: LOPAC Validation (AID 624148).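 Further: 0% is about no effect; higher luminescence signal means agonism.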 In a few lines:
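HEK293 cells stably co-expressing GLP-1R and a cAMP-responsive luciferase reporter, plated 12 hours before compound, then incubated 4-6 hr at 37 deg C. Luminescence read 12 min after detection reagent.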

A short description of test [2]: qHTS of Nrf2 Activators: LOPAC Validation (AID 624149). Further: 0% is about no effect. Put shortly:
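AREc32_Fluc cells, 1000/well in OPTI-MEM with 5% FBS, grown overnight, then exposed to compounds for 24 hr at 37 deg C, 5% CO2. ARE-driven firefly luciferase read by Steady-Glo luminescence after 30 min at RT.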

A short description of test [3]: HTS Assay for Allosteric Antagonists of the Human D2 Dopamine Receptor: Hit Validation in HTRF (AID 624455).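 Further: stable D1 dopamine receptor cell line scored for blocking the D1 response; on the % scale 0 is the no-effect control and ±100 the full control effect.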 Put shortly: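 Hit validation in cells stably expressing the D1 dopamine receptor, run in HTRF format. Compounds were tested for their ability to inhibit the D1-mediated response.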
Test [4] can be described thus: qHTS assay for small molecule agonists of the antioxidant response element (ARE) signaling pathway (AID 651741; active means well fitted activation curve with a large enough effect in the signal ratio; the % refers to the signal ratio; further: potency means the concentration at half of the fitted maximal effect; on activation: % of control where 0% means no effect). In a few lines:
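CellSensor ARE-bla HepG2 cells (2,000/well) carrying ARE-driven beta-lactamase, exposed 16 h at 37 C. LiveBLAzer B/G FRET substrate added for 2 h at room temperature; fluorescence intensity read.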

For test [5], the target named is Tumor necrosis factor (Homo sapiens) (UniProt P01375). Description: qHTS assay to identify small molecules that stimulate Tumor Necrosis Factor-alpha (TNF-alpha) secretion (AID 651757; active means well fitted curve in the direction sought with a large enough effect in the signal ratio; the % refers to the signal ratio; further: 0% is about no effect). In a few lines:
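THP-1 cells (3000/well) exposed to compounds 17 hrs at 37 C. Secreted TNF-alpha detected by HTRF with cryptate- and XL665-labeled anti-TNF-alpha antibodies after 3 hr at room temperature.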

A short description of test [6]: qHTS assay for environmental chemicals that activate the Aryl hydrocarbon Receptor (AhR) signaling pathway (AID 651777). Further: % of control where 0% means no effect; nearly all actives have a fitted effect of over 15% in size. The following applies: 1A2-DRE human hepatoma cells, luciferase, 24 h; activation: stronger effect = higher value. Put shortly: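 Quantitative HTS in stably transfected human liver-derived cells whose luciferase gene sits downstream of the CYP1A2 promoter and dioxin response element. After 24 hr exposure at 37 C, One-Glo luminescence was measured.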

In test [7] the target is Peroxisome proliferator-activated receptor alpha (Homo sapiens) (UniProt Q07869). Description: qHTS assay for small molecule agonists of the peroxisome proliferator-activated receptor alpha (PPARalpha) signaling pathway (AID 651778). Further: potency means the concentration at half of the fitted maximal effect. On max response: % of control where 0% means no effect. Conditions: PathHunter PPARalpha complementation, chemiluminescence, 6 h; max response: stronger effect = higher value. In a few lines: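 Enzyme-fragment complementation assay in which ligand-bound PPARalpha translocates and forms an active enzyme that generates chemiluminescence. Cells were plated overnight, exposed to compound for 6 hr at 37 C, and then given detection reagent for 60 min at room temperature.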

Test [8] is described as follows: Cytotoxicity counterscreen for NFkB agonists and antagonists (AID 624476). Further: potency means the concentration at half of the fitted maximal effect.
The nature of test [9]: qHTS Assay for Identification of Small Molecule Agonists for NFkB Signaling Pathway. (AID 624478). Further: 0% is about no effect. Put shortly: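 NFkB-bla ME-180 cells carry a beta-lactamase reporter. They received compound plus TNF alpha at 10 pM final (its EC50) for 5 h at 37 C. Reporter activity was read as 460/530 nm emission ratio after 2 h LiveBLAzer substrate loading.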
Test [10] in a line: qHTS Assay for Identification of Small Molecule Antagonists for NFkB Signaling Pathway. (AID 624479; calls by dose curve;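 further: pathway stimulated with TNF alpha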; further: potency means the concentration at half of the fitted maximal effect).
Test [11] concerns the target Tumor susceptibility gene 101 protein (Homo sapiens) (UniProt Q99816). The test is described as follows: qHTS Assay for Iinhibitors of HIV-1 Budding by Blocking the Interaction of PTAP/TSG101: Hit Validation (AID 651600). Further: potency means the concentration at half of the fitted maximal effect; nearly all actives have a fitted effect of over 70% in size. Conditions: PTAP peptide/TSG101 UEV interaction, biochemical assay. In a few lines:
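Measuring PTAP–Tsg101 interaction by FP: protein at 10 uM and fluorescent peptide at 50 nM (final), buffer 10 mM HEPES pH 7.5 with 0.15 M NaCl, 3 mM EDTA, 0.1 mM TCEP, 0.01% Tween 20; 20 min incubation, r.t.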

Test [12] in a line: Cell Proliferation Assay against the TMD8 Cell Line (AID 651645).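 Further: cells exposed to compound for 48 h before reading.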 The following applies: TMD8 DLBCL cell line proliferation/viability; at 46.1 µM (top of the series) unless noted. In a few lines: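 Cell viability of the ABC DLBCL line TMD8 is measured by CellTiter-Glo luminescence following a 48-hour incubation with compound. Percent activity uses DMSO as 100% and 9.2 uM bortezomib (final) as 0%.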

The nature of test [13]: Cell Proliferation Assay against the HBL1 Cell Line (AID 651646).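 Further: cells exposed to compound for 48 h before reading.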 Conditions: HBL1 DLBCL cells; at 46.1 µM (top of the series) unless noted. Put shortly: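 HBL1 ABC DLBCL cells, 500/well in RPMI with 5% FBS, treated for 48 h at 37C. Viability read by CellTiter-Glo luminescence, normalized to DMSO as 100% and 9.2 uM bortezomib as 0%.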
Test [14] can be described thus: Cell Proliferation Assay against the TMD8 Cell Line (Caspase readout at 16 hrs) (AID 651712). Further: potency means the concentration at half of the fitted maximal effect. Put shortly: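 TMD8 cells in RPMI with 5% FBS were treated with compound for 16 h at 37 C, then caspase 3/7 activation was read by Caspase-Glo luminescence. Percent activity was scaled to DMSO (0%) and 9.2 uM bortezomib final (100%).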
The nature of test [15]: Cell Proliferation Assay against the TMD8 Cell Line (Caspase readout at 8 hrs) (AID 651713). Further: potency means the concentration at half of the fitted maximal effect. Put shortly: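 TMD8 cells in RPMI plus 5% FBS were treated with compound for 8 h at 37C. Caspase 3/7 activation was read by Caspase-Glo luminescence. Percent activity was scaled from DMSO (0%) to 9.2 uM bortezomib final (100%).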
Test [16] can be described thus: qHTS assay for small molecule activators of the p53 signaling pathway (AID 651743; active means well fitted activation curve with a large enough effect in the signal ratio, not every such curve was filed as active; the % refers to the signal ratio; further: % of control where 0% means no effect). The following applies: HCT-116 p53RE-bla, beta-lactamase FRET ratio, 16 h; activation: stronger effect = higher value. In a few lines:
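p53RE-bla HCT-116 cells carrying a beta-lactamase reporter under p53 response elements were exposed to compounds for 16 hours at 37 C. Reporter activity read as fluorescence after 2 hours at room temperature with LiveBLAzer B/G FRET substrate.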

Test [17] can be described thus: qHTS assay for small molecule activators of the nuclear factor-kappa B (NF-kB) signaling pathway (AID 651749; active means well fitted activation curve with a large enough effect in the signal ratio; the % refers to the signal ratio; further: % of control where 0% means no effect). The following applies: NF-kB-bla ME-180 cells, beta-lactamase FRET ratio, 16 h; stronger effect = higher value. In a few lines: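 NF-kB-bla ME-180 cells carrying a beta-lactamase reporter under an NF-kB response element, 2,000 cells/well, exposed to compound for 16 hr at 37C; FRET-based beta-lactamase fluorescence read-out of pathway activation.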

A short description of test [18]: qHTS assay for small molecule disruptors of the mitochondrial membrane potential - 1 hr assay (AID 651754; calls by dose curve; further: nearly all actives have a fitted effect of over 35% in size; further: potency means the concentration at half of the fitted maximal effect). Put shortly: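 HepG2 cells, attached overnight, were exposed to compound for 1 hr at 37C, then stained 30 min with a potentiometric dye. Ratio of red aggregate (590nm) to green monomer (535nm) fluorescence reports membrane potential; collapse shifts signal toward green.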

The nature of test [19]: qHTS assay for small molecule disruptors of the mitochondrial membrane potential - 5 hr assay (AID 651755; calls by dose curve; further: nearly all actives have a fitted effect of over 40% in size; further: potency means the concentration at half of the fitted maximal effect). In a few lines: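 HepG2 cells (2,000/well), attached overnight, exposed to compound 5 hr at 37C, then Mito-MPS dye 30 min. Fluorescence read for monomers (490/535 nm) and aggregates (540/590 nm).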

Each structure is given as a SMILES string. “And” between values parts separate entries of the source, which are not always exact repeats. Identical values can stand only once. Results filed as inconclusive are left out. The source made the active and inactive calls. Unless noted, the call rests on the fitted dose curve; in most records, active means well fitted curve in the direction sought with a large enough effect; inconclusive means small, poorly fitted or top-dose-only effect, or another doubt; inactive means no such curve, though single readings can be large; an effect the other way counts as inactive or inconclusive.

Chain of Peroxisome proliferator-activated receptor alpha (Homo sapiens) (Q07869 whole entry, looked up, the tested form may be a part): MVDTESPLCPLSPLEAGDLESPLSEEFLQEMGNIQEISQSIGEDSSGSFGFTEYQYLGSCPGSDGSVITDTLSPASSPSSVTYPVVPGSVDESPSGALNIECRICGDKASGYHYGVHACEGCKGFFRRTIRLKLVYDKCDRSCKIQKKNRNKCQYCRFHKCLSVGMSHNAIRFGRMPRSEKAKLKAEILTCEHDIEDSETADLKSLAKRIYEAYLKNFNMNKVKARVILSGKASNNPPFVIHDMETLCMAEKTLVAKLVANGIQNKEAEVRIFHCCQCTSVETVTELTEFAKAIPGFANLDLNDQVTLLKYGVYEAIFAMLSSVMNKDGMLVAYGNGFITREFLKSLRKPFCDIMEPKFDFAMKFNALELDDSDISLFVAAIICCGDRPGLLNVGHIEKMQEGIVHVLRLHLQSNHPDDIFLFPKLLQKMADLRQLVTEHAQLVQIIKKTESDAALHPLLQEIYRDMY
Chain of Tumor necrosis factor (Homo sapiens) (P01375 whole entry, looked up): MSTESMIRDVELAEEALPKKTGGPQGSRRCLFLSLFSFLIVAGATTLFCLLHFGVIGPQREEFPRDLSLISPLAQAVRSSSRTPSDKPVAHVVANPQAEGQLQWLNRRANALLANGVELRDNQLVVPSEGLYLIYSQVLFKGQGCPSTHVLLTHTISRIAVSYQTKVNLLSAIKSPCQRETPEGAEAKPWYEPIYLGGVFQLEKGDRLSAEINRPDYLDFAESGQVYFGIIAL
Chain of Glucagon-like peptide 1 receptor (Homo sapiens) (P43220 whole entry, looked up): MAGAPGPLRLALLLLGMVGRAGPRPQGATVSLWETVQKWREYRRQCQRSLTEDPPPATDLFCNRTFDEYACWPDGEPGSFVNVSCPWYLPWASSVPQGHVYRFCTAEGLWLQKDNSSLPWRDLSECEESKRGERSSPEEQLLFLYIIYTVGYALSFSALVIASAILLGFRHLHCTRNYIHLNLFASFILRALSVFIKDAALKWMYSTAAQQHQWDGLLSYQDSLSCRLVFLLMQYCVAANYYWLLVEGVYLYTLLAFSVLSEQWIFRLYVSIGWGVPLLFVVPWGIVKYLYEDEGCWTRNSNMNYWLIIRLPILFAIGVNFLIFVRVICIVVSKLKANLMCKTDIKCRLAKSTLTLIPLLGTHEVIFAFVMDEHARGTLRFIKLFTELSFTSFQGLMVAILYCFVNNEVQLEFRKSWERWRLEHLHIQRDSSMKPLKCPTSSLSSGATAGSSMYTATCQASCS
Chain of Tumor susceptibility gene 101 protein (Homo sapiens) (Q99816 whole entry, looked up): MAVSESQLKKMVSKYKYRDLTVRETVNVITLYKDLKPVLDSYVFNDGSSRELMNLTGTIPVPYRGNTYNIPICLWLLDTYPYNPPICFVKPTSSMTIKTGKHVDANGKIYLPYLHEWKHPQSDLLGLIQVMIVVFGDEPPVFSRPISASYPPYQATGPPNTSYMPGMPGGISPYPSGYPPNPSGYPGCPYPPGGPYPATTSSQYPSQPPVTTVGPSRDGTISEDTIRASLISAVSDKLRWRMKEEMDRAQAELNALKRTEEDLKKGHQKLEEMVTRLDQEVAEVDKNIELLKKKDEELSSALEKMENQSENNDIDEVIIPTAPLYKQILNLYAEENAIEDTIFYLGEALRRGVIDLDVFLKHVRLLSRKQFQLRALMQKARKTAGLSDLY

As to `Cc1cn([C@H]2C=C[C@@H](CO)O2)c(=O)[nH]c1=O`, the Potency result in test [1], in test [3] and in test [4] was “inactive” throughout. The compound was classed as inactive in test [2] and in test [5]. Besides, the activation in test [6] was 0.0815% (inactive) and -0.191% (inactive) and -0.434% (inactive). For the same compound, in [7], the max response is 1.44% (inactive) and 1.55% (inactive) and -0.234% (inactive).
`CC[C@@]1(O)C(=O)OCc2c1cc1n(c2=O)Cc2cc3c(CN(C)C)c(O)ccc3nc2-1`: the Potency in test [8] is 0.0235 µM (active); in [10] it was 5.95 µM (active); in [11], 6.51 µM (active); in [14], 0.0074 µM (active); in test [15] it was 1.48 µM (active). Also, the compound was classed as inactive in [9]. Further, the viability (% of control) in test [12] stood at 4.59%. The viability, percent of control in test [13] came to 33.6%.
Consider `COc1ccc2c(c1)c(CC(=O)O)c(C)n2C(=O)c1ccc(Cl)cc1`, for which the Potency result in [1] and in test [3] was “inactive” each time. Further, the compound was called inactive in test [2] and in test [5]. In addition, the activation in [16] is -7.78% (inactive) and -10.3% (inactive); in test [6], 0.534% (inactive) and -1.07% (inactive). Moreover, the max response in [7] was 11.2% (inactive) and 10.8% (inactive).
`Clc1ccc(C(c2ccccc2Cl)C(Cl)Cl)cc1` (configuration not stated): the Potency entry in [1] and in test [3] was “inactive” in each case. Moreover, the compound was called inactive in [2] and in test [5]. Moreover, the Potency was 66.8 µM (active) in [4], 29.8 µM (active) in test [18] and 37.6 µM (active) in [19]. Moreover, the activation in test [17] was 2.3% (inactive); in test [6], 2.12% (inactive) and 0.378% (inactive). For the same compound, the max response in [7] is 18.7% (inactive).
Take `COc1ccc(CCN(C)CCCC(C#N)(c2ccc(OC)c(OC)c2)C(C)C)cc1OC` (configuration not stated): the compound was called inactive in [2], in test [9] and in [5]. Besides, the Potency result in test [3], in test [8] and in test [10] was “inactive” throughout. The activation in test [16] was -2.6% (inactive).
With `CC(C)(Oc1ccc(C2CC2(Cl)Cl)cc1)C(=O)O` (configuration not stated), the Potency entry in test [1] and in test [3] was “inactive” each time. Further, in test [2], the outcome was inactive. Further, the results for the activation in test [16] and in test [17] were -1.02% (inactive) and 1.65% (inactive), respectively. For the same compound, the Potency in test [7] was 14.1 µM (active).
Consider `Cc1cn([C@H]2C[C@H](N=[N+]=[N-])[C@@H](CO)O2)c(=O)[nH]c1=O`, for which the Potency result in test [1] and in [3] was “inactive” each time. In addition, the outcome in test [2] and in test [5] was inactive. The activation in test [16] is 7.41% (inactive) and -3.71% (inactive); in test [17], 0.977% (inactive) and -0.0662% (inactive); in [6], -0.858% (inactive) and 1.65% (inactive). Moreover, in [7], the max response is 0.0124% (inactive) and -0.27% (inactive).
Turning to `COc1cc2c(c(OC)c1OC)-c1ccc(OC)c(=O)cc1[C@@H](NC(C)=O)CC2`, the Potency result in test [1], in [3], in test [18] and in [19] was “inactive” each time. Also, the outcome in test [2] and in [5] was inactive. The activation in test [17] was 2.95% (inactive) and 1.58% (inactive) and 1.39% (inactive); in test [6], -0.775% (inactive) and -1.98% (inactive) and -0.55% (inactive). In addition, the max response in test [7] is -2.35% (inactive) and 0.0679% (inactive) and 8.6% (inactive).
